Source: PubChem (National Center for Advancing Translational Sciences (NCATS))
ELG1 genotox = qHTS screen for small molecules that induce genotoxicity in human embryonic kidney (HEK293T) cells expressing luciferase-tagged ELG1; HEK293T ELG1-luciferase reporter, luminescence, 16 h; Potency, µM (doses to about 46 µM), without a hit: top-dose activity change, positive = activation, usual class: activators; 1.3% of 330,000 active; further: % of control where 0% means no effect; nearly all actives have a fitted effect of over 60% in size
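DMSO vehicle served as control against compound-treated ELG1-luciferase HEK293T cells; exposure lasted 16 hr at 37 °C and 5% CO2, followed by ONE-Glo luminescence detection after 30 min.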
ELG1 DNA repair = qHTS screen for small molecules that inhibit ELG1-dependent DNA repair in human embryonic kidney (HEK293T) cells expressing luciferase-tagged ELG1 | Potency, µM (highest dose often 46.1 µM), for the others: at the top dose activity change, negative = inhibition, most hits filed as inhibitors | HEK293T ELG1-luciferase reporter, luminescence, 16 h; DNA damage induced by 5-fluorouridine | 2.3% of 330,000 active | AID 504467, 2011; further: on the % scale 0 is the no-effect control and ±100 the full control effect; nearly all actives have a fitted effect of over 55% in size
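HEK293T cells expressing luciferase-tagged ELG1 (2,000/well) received 5-Fluorouridine plus compound or DMSO for 16 hr at 37 °C. Luciferase was read by ONE-Glo luminescence after 30 min at room temperature.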
Rab9 prom act = qHTS Assay for Rab9 Promoter Activators; Huh7 Rab9 promoter-luciferase reporter, luminescence, 24 h; Potency, µM (doses to about 9.22 µM), for the others: at the highest dose activation, negative = inhibition, actives largely listed as activators; 2.8% of 320,000 active; further: % of control where 0% means no effect; nearly all actives have a fitted effect of over 60% in size
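Luminescence read-out: Huh7 cells stably expressing Rab9-luciferase, treated 24 h with compound at 37 °C, then lysed with luciferase reagent for 10 min at ambient before reading.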
SMN2 splice enh = qHTS Assay for Enhancers of SMN2 Splice Variant Expression. HEK293 SMN2-luciferase splicing reporter, luminescence, 30-36 h. Potency, µM (series often up to 46.1 µM), for the others: at the top dose activity change, positive = activation, usual class: activators. 2.8% of 210,000 active. AID 1458, 2008; further: % of control where 0% means no effect; nearly all actives have a fitted effect of over 55% in size
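HEK293 cells carry an SMN2 minigene-luciferase reporter in which exon 7 inclusion puts luciferase in frame. Cells were seeded at 2000 cells/well, attached for 10-12 hours, then exposed to compounds for 30-36 hours at 37C before ONE-Glo luminescence.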
FLuc counter = qHTS profiling assay for firefly luciferase inhibitor/activator using purifed enzyme and Km concentrations of substrates (counterscreen for miR-21 project). Luciferin 4-monooxygenase (Photinus pyralis), P08659. purified FLuc, Km substrates, luminescence inhibition. Potency, µM (titrated, usually from 57.5 µM), inactives show at the top dose activity change, negative = inhibition, most hits filed as inhibitors. 6.9% of 360,000 active;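 further: plate controls were vehicle for no effect and reference inhibitor for full effect; nearly all actives have a fitted effect of over 55% in size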
Target sequence (P08659 whole entry, looked up): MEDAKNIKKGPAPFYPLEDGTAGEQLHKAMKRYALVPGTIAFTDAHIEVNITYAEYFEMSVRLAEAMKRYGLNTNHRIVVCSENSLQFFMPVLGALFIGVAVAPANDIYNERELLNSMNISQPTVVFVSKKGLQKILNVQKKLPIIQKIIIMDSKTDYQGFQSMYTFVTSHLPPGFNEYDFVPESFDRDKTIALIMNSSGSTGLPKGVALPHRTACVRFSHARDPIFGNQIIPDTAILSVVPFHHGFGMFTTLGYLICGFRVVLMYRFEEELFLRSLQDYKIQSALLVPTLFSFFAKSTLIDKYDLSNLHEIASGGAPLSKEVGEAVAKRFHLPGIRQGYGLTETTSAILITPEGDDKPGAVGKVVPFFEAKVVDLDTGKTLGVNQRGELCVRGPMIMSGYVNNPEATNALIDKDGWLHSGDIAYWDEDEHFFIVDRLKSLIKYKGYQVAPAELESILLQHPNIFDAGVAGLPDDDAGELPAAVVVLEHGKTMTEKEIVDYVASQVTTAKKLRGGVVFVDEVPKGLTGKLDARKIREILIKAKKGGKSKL
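Purified P. pyralis luciferase (10nM final) with 10uM D-luciferin and 10uM ATP (Km levels) in 50mM Tris acetate pH 7.5, 10mM Mg acetate, 0.01% Tween-20, 0.05% BSA; qHTS 6-point titration, ~60 µM downward; luminescence read.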
NPC1 promoter act = qHTS Assay for NPC1 Promoter Activators; Huh7 NPC1 promoter luciferase reporter, 24 h; Potency, µM (top dose mostly 9.22 µM), without a hit: at the top dose activation, actives largely listed as activators; 2.4% of 320,000 active; AID 485313, 2010; further: % of control where 0% means no effect; nearly all actives have a fitted effect of over 60% in size
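NPC1 promoter–luciferase Huh7 cells; 24 h compound; luminescence.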
* hit, by the source's call; ? = inconclusive; / = no result shown. Hits are enriched below; roughly 9.2% of the tested compounds scored in any of these assays. The call rests on the fitted dose curve; in most records, active means well fitted curve in the direction sought with a large enough effect; inconclusive means small, poorly fitted or top-dose-only effect, or another doubt; inactive means no such curve, though single readings can be large; an effect the other way counts as inactive or inconclusive. Potency means the concentration at half of the fitted maximal effect.

SMILES | ELG1 genotox | ELG1 DNA repair | Rab9 prom act | SMN2 splice enh | FLuc counter | NPC1 promoter act
C=CCSc1nn2c(=O)c3ccccc3nc2s1 | ? | ? | 3.2µM* | ? | 13µM* | 2.5µM*
O=C1CN(C(=O)c2ccc(S(=O)(=O)N3CCCC3)cc2)C(c2ccccc2)c2cc(Br)ccc2N1 (stereo not given) | / | / | / | 15% | 1% | /
COc1ccccc1-c1ccc(SCC(=O)NC2CCCC2)nn1 | 16% | ? | 1% | / | 0% | -2%
COc1ccc(N2CCN(c3oc(-c4ccccc4C)nc3S(=O)(=O)c3ccccc3)CC2)cc1 | / | / | / | -6% | 0% | /
Cc1c(Cl)cccc1N(Cc1ccc(C(=O)O)cc1)S(=O)(=O)c1ccccc1 | -8% | 14% | -1% | 3% | ? | 0%
COc1ccc(CC(=O)OCC(=O)NC2CCCC(C)C2C)cc1OC (stereo not given) | 2% | ? | / | / | / | /
Clc1ccc(-c2nnc(-c3ccccc3Cl)o2)cc1 | ? | ? | 0.45µM* | / | 1.2µM* | 0.63µM*
CC(C)c1ccc2c(c1)C1(NN=C(c3ccccc3)S1)C(=O)N2 (stereo not given) | 19% | ? | -1% | -71% | 17µM* | -6%
COc1ccccc1N1CCN(C(=O)Nc2ccc([N+](=O)[O-])cc2)CC1 | -4% | 15µM* | -1% | 5% | 0% | 2%
Cc1cc(C)c2cc3c(N)c(C(=O)N4CCc5ccccc5C4)sc3nc2c1 | -1% | -4% | -1% | 12% | 0% | 10%
Cc1c(O)ccc2c(CN3CCN(C/C=C/c4ccccc4)CC3)cc(=O)oc12 | -2% | 18µM* | -6% | / | 4% | 0%
COc1ccc(N/N=C(\C#N)C(N)=O)cc1 | 9% | ? | -2% | 19% | -17% | 9%
Cc1cc(C(=O)NNC(=S)Nc2ccccc2)nn1C | 2% | -5% | ? | 17% | -2% | 13%
CCc1ccc(NC(=O)c2cccc(NC3=NC4CS(=O)(=O)CC4S3)c2)cc1 (stereo not given) | 9% | 23% | 8% | / | 13µM* | 0%
O=C(CCc1nc2ccccc2c(=O)[nH]1)Nc1nnc(SCc2ccccc2F)s1 | ? | ? | ? | / | 19µM* | 29%
CC12CCC(C(=O)N(CSC(=S)N/N=C\c3ccccc3O)C1=O)C2(C)C (stereo not given) | 14% | ? | -7% | -40% | ? | -10%
O=[N+]([O-])c1cc(-c2nc(-c3ccncc3)no2)ccc1Cl | -1% | ? | -2% | -12% | -16% | 7%
CCn1c(SCC(=O)Nc2ccccc2C)nc2nc3c(cc2c1=O)COC(C)(C)C3 | -9% | 13µM* | -2% | / | -1% | 2%
O=C(O)COc1ccc(/C=C/c2ccc3cccc([N+](=O)[O-])c3n2)cc1 | 10% | 22% | 0% | 24% | 2.7µM* | 10%
CC(C)c1ccc(/C=C/C(=O)NC2=NCCS2)cc1 | ? | ? | 0.32µM* | 1.8µM* | 1.3µM* | 0.32µM*
COCCn1cc(C(=O)c2cc(Br)ccc2O)cc(C#N)c1=O | -17% | ? | -3% | -48% | -3% | 1%
CC(=O)Nc1ccc(S(=O)(=O)NCCc2cc3ccc(C)c(C)c3[nH]c2=O)cc1 | 12% | -4% | 0% | / | -2% | 0%
CN(C)C(=O)c1c(NC(=O)c2ccccc2)sc2c1CCC2 | 2% | -1% | -1% | / | -4% | 8%
O=C(Cc1ccccc1)n1nc(-c2ccco2)nc1SCc1ccccc1 | ? | ? | 15% | 11% | 17µM* | 24%
